# Measured values: PubChem BioAssay
# Calls of active or inactive are those of the source.
# Assay: small-molecule binders of probe aLefty1, primary screen, biochemical, small-molecule microarray, 635/667 nm fluorescence (AID 1153);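 note: score merges spot fluorescence with signal-to-noise ratio from the scanned slide images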
# Settings: higher = more signal
row,SMILES,composite z-score
1,C[C@@H]1CC[C@H]2C(=O)O[C@@H](Cc3ccccc3)CN2[C@H]1c1ccc(Br)cc1,-0.148
2,Cc1cc2c(nc1C)CCCCN2CC(C)ON=C1[C@H]2CCn3c(=O)n(-c4ccccc4)c(=O)n3[C@H]2[C@H](O)[C@@H]2O[C@H]12 (stereo partly specified),-0.0536
3,C#CCCCON=C1C[C@@H](O)[C@@H](O)[C@@H]2[C@@H]3C(=O)N(c4ccc(F)cc4F)C(=O)[C@@H]3CC[C@@H]12,-0.147
4,CCOC(=O)NN=C1C[C@@H](O)[C@@H](O)[C@@H]2[C@@H]3C(=O)N(c4cccc(Oc5ccccc5)c4)C(=O)[C@@H]3CC[C@@H]12,-0.0984
5,CO[C@@H]1COC(=O)[C@H](CCSC)NC(=O)CC=C[C@@H](C)COC(=O)CCC[C@H]1C,0.729
6,O=c1n(-c2ccccc2)c(=O)n2n1CC[C@@H]1C(=NOCc3ccccc3)[C@H]3O[C@H]3[C@@H](O)[C@@H]12,-0.514
7,C[C@@H](c1ccccc1)N1C(=O)[C@H]2[C@H]3[C@H](O)[C@H](O)CC(=NO[C@@H]4O[C@H](CO)[C@@H](O)[C@H](O)[C@H]4O)[C@@H]3CC[C@H]2C1=O,-0.0272
8,CC(C)=CCCC(C)=CCON=C1C[C@@H](O)[C@@H](O)[C@@H]2[C@@H]3C(=O)N(c4ccc(F)cc4F)C(=O)[C@@H]3CC[C@@H]12,0.0999
9,Cc1ccc(S(=O)(=O)OC[C@H]2CN3[C@H](c4ccc(Br)cc4)[C@@H](C)CC[C@H]3C(=O)O2)cc1,-0.0501
10,CC(C)CON=C1C[C@@H](O)[C@@H](O)[C@@H]2[C@@H]3C(=O)N(C[C@@H]4CCCO4)C(=O)[C@@H]3CC[C@@H]12,-0.0501
11,CC(C)=NOC[C@@H](C)[C@H](OCc1ccccc1)C(C)C,0.103
12,CO[C@H](C1CCCCC1)[C@H](C)C=CCC(=O)OCCCc1ccccc1,-0.194
13,CCOC(=O)[C@H](CC(C)C)NC(=O)CCC1CC(OC(=O)NCc2ccc3c(c2)OCO3)CC2(CCCC(COC(=O)NCc3cccc(C(F)(F)F)c3)O2)O1 (stereo partly specified),0.125
14,CC(C)=CCCC(C)=CCON=C1C[C@@H](O)[C@@H](O)[C@@H]2[C@@H]3C(=O)N(C(C)(C)C)C(=O)[C@@H]3CC[C@@H]12,0.167
15,CCOC(=O)[C@H](Cc1ccccc1)NC(=O)CCC1CC(OC(=O)NCCc2ccc(F)cc2)CC2(CCCC(COC(=O)NCCc3ccccc3OC)O2)O1 (stereo partly specified),-0.0075
16,C=CC[C@@H]1C=C[C@H](ON=C(C)CCC(=O)OC[C@H]2O[C@H](c3ccccc3)C=C[C@@H]2Oc2ccc(OC)cc2)[C@@H](CO)O1,-0.291
17,CCOC(=O)[C@H](CC(C)C)NC(=O)CCC1CC(OC(=O)NCc2cccc3ccccc23)CC2(CCCC(COC(=O)NCCCN3CCCC3=O)O2)O1 (stereo partly specified),-0.177
18,CCCCC#C[C@@H]1C=C[C@H](Oc2ccc(C(=O)OC)cc2)[C@@H](COC(=O)OCC)O1,-0.0559
19,COC(=O)[C@@H]1CC[C@H](C)[C@@H](c2ccc(C)cc2)N1C(=O)c1ccc(C=NO[C@@H]2O[C@H](COC(C)=O)[C@@H](OC(C)=O)[C@H](OC(C)=O)[C@H]2OC(C)=O)cc1,0.0391
20,C=CC[C@@H]1C=C[C@H](ON=C[C@@H](C)[C@H](OCc2ccccc2)C(C)C)[C@@H](CO)O1,-0.193
21,COC(=O)CC=C[C@@H](C)[C@@H](C=NOCC[C@@H]1C=C[C@H](OC(C)=O)[C@@H](COC(C)=O)O1)OC,-0.0969
22,CC(CCN1CCCCc2nc(C)c(C)cc21)=NO[C@H](C)c1cn([C@H](CO)Cc2ccccc2)nn1,-0.0162
23,CC[C@@H](c1ccccc1)n1c(=O)n2n(c1=O)[C@H]1[C@H](O)[C@@H]3O[C@@H]3C(=NOC[C@@H](O)COCc3ccco3)[C@H]1CC2,-0.89
24,C#CCCCON=C1[C@H]2CCn3c(=O)n(-c4ccccc4)c(=O)n3[C@H]2[C@H](O)[C@@H]2O[C@H]12,-0.19
25,CC(C)=CCCC(C)=CCON=C1C[C@@H](O)[C@@H](O)[C@@H]2[C@@H]3C(=O)N(Cc4ccccc4)C(=O)[C@@H]3CC[C@@H]12,-0.241

# Assay: PSAC antagonists in infected red cells, primary screen, cell-based, P. falciparum Indochina, OD700, 1 h (AID 1154)
# Settings: P. falciparum Indochina infected RBC osmotic lysis, higher = more signal, called active from +8 up or from −8 down
row,SMILES,z-score
1,C#CCCCON=C1C[C@@H](O)[C@@H](O)[C@@H]2[C@@H]3C(=O)N(Cc4ccccc4)C(=O)[C@@H]3CC[C@@H]12,0.564 (inactive)
2,CCCNC(=O)OC[C@H]1O[C@H](CCON=C(C)CCC(=O)OC[C@H]2O[C@H](c3ccccc3)C=C[C@@H]2Oc2ccc(OC)cc2)C=C[C@@H]1Oc1ccc(OC)cc1,2.17 (inactive)
3,CO[C@H]1COC(=O)[C@@H](C)COC(=O)[C@H](C)NC(=O)CC=C[C@H]1C,-0.0875 (inactive)
4,C[C@@H](c1ccccc1)N1C(=O)[C@H]2[C@H]3[C@H](O)[C@H](O)CC(=O)[C@H]3CC[C@H]2C1=O,-0.74 (inactive)
5,CO[C@H]1COC(=O)CC=C[C@@H](C)[C@H](NS(=O)(=O)c2ccc(C)cc2)COC(=O)CCC[C@@H]1C,-0.669 (inactive)
6,CO[C@@H]1COC(=O)[C@H](CCSC)NC(=O)CC=C[C@@H](C)COC(=O)[C@H](C)NC(=O)CC=C[C@H]1C,-0.0455 (inactive)
7,CCC(=O)[C@@]1(O)C(=O)N2C(=C3C(=O)OCC[C@@H]31)N(Cc1ccccc1)C(C)=C(C(=O)OC)[C@H]2c1ccccc1,0.246 (inactive)
8,CCOC(=O)[C@H](CC(C)C)NC(=O)CCC1CC(OC(=O)NCCc2ccc(F)cc2)CC2(CCCC(COC(=O)NCCOc3ccccc3)O2)O1 (stereo partly specified),4.92 (inactive)
9,CCCNC(=O)OC[C@H]1O[C@H](CCON=C(C)CCN2CCCc3nc(C)c(C)cc32)C=C[C@@H]1Oc1ccc(OC)cc1,5.53 (inactive)
10,O=C1CCCC=C1C(O)CCOC(c1ccccc1)(c1ccccc1)c1ccccc1 (stereo unspecified),1.52 (inactive)
11,CCCNC(=O)OC[C@H]1O[C@H](CCON=Cc2ccc(C(=O)N3[C@H](c4ccc(C)cc4)[C@@H](C)CC[C@H]3C(=O)OC)cc2)C=C[C@@H]1Oc1ccc(OC)cc1,1.21 (inactive)
12,C[C@@H]1CC[C@H]2C(=O)O[C@@H](Cc3ccccc3)CN2[C@H]1c1ccc(Br)cc1,2.26 (inactive)
13,Cc1cc2c(nc1C)CCCCN2CC(C)ON=C1[C@H]2CCn3c(=O)n(-c4ccccc4)c(=O)n3[C@H]2[C@H](O)[C@@H]2O[C@H]12 (stereo partly specified),0.683 (inactive)
14,C#CCCCON=C1C[C@@H](O)[C@@H](O)[C@@H]2[C@@H]3C(=O)N(c4ccc(F)cc4F)C(=O)[C@@H]3CC[C@@H]12,1.22 (inactive)
15,CCOC(=O)NN=C1C[C@@H](O)[C@@H](O)[C@@H]2[C@@H]3C(=O)N(c4cccc(Oc5ccccc5)c4)C(=O)[C@@H]3CC[C@@H]12,0.999 (inactive)
16,CO[C@@H]1COC(=O)[C@H](CCSC)NC(=O)CC=C[C@@H](C)COC(=O)CCC[C@H]1C,19.7 (active)
17,O=c1n(-c2ccccc2)c(=O)n2n1CC[C@@H]1C(=NOCc3ccccc3)[C@H]3O[C@H]3[C@@H](O)[C@@H]12,6.33 (inactive)
18,C[C@@H](c1ccccc1)N1C(=O)[C@H]2[C@H]3[C@H](O)[C@H](O)CC(=NO[C@@H]4O[C@H](CO)[C@@H](O)[C@H](O)[C@H]4O)[C@@H]3CC[C@H]2C1=O,-0.091 (inactive)

row,SMILES,z-score
1,CC(C)=CCCC(C)=CCON=C1C[C@@H](O)[C@@H](O)[C@@H]2[C@@H]3C(=O)N(c4ccc(F)cc4F)C(=O)[C@@H]3CC[C@@H]12,4.44 (inactive)
2,Cc1ccc(S(=O)(=O)OC[C@H]2CN3[C@H](c4ccc(Br)cc4)[C@@H](C)CC[C@H]3C(=O)O2)cc1,3.18 (inactive)
3,CC(C)CON=C1C[C@@H](O)[C@@H](O)[C@@H]2[C@@H]3C(=O)N(C[C@@H]4CCCO4)C(=O)[C@@H]3CC[C@@H]12,-0.441 (inactive)
4,CC(C)=NOC[C@@H](C)[C@H](OCc1ccccc1)C(C)C,0.641 (inactive)
5,CO[C@H](C1CCCCC1)[C@H](C)C=CCC(=O)OCCCc1ccccc1,1.56 (inactive)
6,CCOC(=O)[C@H](CC(C)C)NC(=O)CCC1CC(OC(=O)NCc2ccc3c(c2)OCO3)CC2(CCCC(COC(=O)NCc3cccc(C(F)(F)F)c3)O2)O1 (stereo partly specified),1.73 (inactive)
7,CC(C)=CCCC(C)=CCON=C1C[C@@H](O)[C@@H](O)[C@@H]2[C@@H]3C(=O)N(C(C)(C)C)C(=O)[C@@H]3CC[C@@H]12,1.43 (inactive)
8,CCOC(=O)[C@H](Cc1ccccc1)NC(=O)CCC1CC(OC(=O)NCCc2ccc(F)cc2)CC2(CCCC(COC(=O)NCCc3ccccc3OC)O2)O1 (stereo partly specified),0.425 (inactive)
9,C=CC[C@@H]1C=C[C@H](ON=C(C)CCC(=O)OC[C@H]2O[C@H](c3ccccc3)C=C[C@@H]2Oc2ccc(OC)cc2)[C@@H](CO)O1,10.9 (active)
10,CCOC(=O)[C@H](CC(C)C)NC(=O)CCC1CC(OC(=O)NCc2cccc3ccccc23)CC2(CCCC(COC(=O)NCCCN3CCCC3=O)O2)O1 (stereo partly specified),0.51 (inactive)
11,CCCCC#C[C@@H]1C=C[C@H](Oc2ccc(C(=O)OC)cc2)[C@@H](COC(=O)OCC)O1,5.53 (inactive)
12,COC(=O)[C@@H]1CC[C@H](C)[C@@H](c2ccc(C)cc2)N1C(=O)c1ccc(C=NO[C@@H]2O[C@H](COC(C)=O)[C@@H](OC(C)=O)[C@H](OC(C)=O)[C@H]2OC(C)=O)cc1,-0.013 (inactive)
13,C=CC[C@@H]1C=C[C@H](ON=C[C@@H](C)[C@H](OCc2ccccc2)C(C)C)[C@@H](CO)O1,1.64 (inactive)
14,COC(=O)CC=C[C@@H](C)[C@@H](C=NOCC[C@@H]1C=C[C@H](OC(C)=O)[C@@H](COC(C)=O)O1)OC,0.551 (inactive)
15,CC(CCN1CCCCc2nc(C)c(C)cc21)=NO[C@H](C)c1cn([C@H](CO)Cc2ccccc2)nn1,2.87 (inactive)
16,CC[C@@H](c1ccccc1)n1c(=O)n2n(c1=O)[C@H]1[C@H](O)[C@@H]3O[C@@H]3C(=NOC[C@@H](O)COCc3ccco3)[C@H]1CC2,1.34 (inactive)
17,C#CCCCON=C1[C@H]2CCn3c(=O)n(-c4ccccc4)c(=O)n3[C@H]2[C@H](O)[C@@H]2O[C@H]12,0.116 (inactive)
18,CC(C)=CCCC(C)=CCON=C1C[C@@H](O)[C@@H](O)[C@@H]2[C@@H]3C(=O)N(Cc4ccccc4)C(=O)[C@@H]3CC[C@@H]12,0.391 (inactive)
